Eight compounds from PubChem BioAssay can be followed below.

One may read the viability as a read-out of living cells in per cent, often relative to untreated cells.

Calls of active or inactive are those of the source.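 The calls were made as follows, unless noted: active = normalized viability below 100% at a tested concentration; inactive = the rest.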

Assay [1] can be described thus: differential killing of epithelial or mesenchymal cells, primary screen, imaging, PC-3E GFP, TEM4-18 mCherry, co-culture (AID 1345086;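 active = compounds killing one labelled cell type while sparing the other, by normalised counts and ratio limits, not self-fluorescent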;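 also: normalised mesenchymal count divided by normalised epithelial count so high means epithelial killing; cells exposed to compound for 72 h before imaging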). As to conditions: imaging cell counts, at 1 µM, actives lie on both sides, counts scaled to control wells, 1 = unselective.
Assay [2] concerns Aerobactin synthetase IucA (Klebsiella pneumoniae hvKP1). As to the kind of experiment: Biochemical IucA enzyme inhibition primary screen of the Spectrum library (AID 1346200; call rule not given here;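 also: 100% = wells without compound and 0% = wells lacking enzyme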). As to conditions: malachite green pyrophosphate, A620, at 8 µM, stronger effect = lower value.
The nature of assay [3]: ovarian cancer cell viability with rucaparib, profiling panel, oncology-focused library, rucaparib conditional (AID 1508598). As to conditions: patient-derived ovarian cancer cells, CellTiter-Glo viability, 144 h, stronger effect = lower value. Background: In ATP-based viability assays light output follows the ATP content of the culture.
Assay [4] can be described thus: stimulators of nuclear beta-catenin in C2C12, primary screen, imaging, WNT3A-conditioned medium, mouse C2C12, NPC library (AID 1117326; in the data active = nuclear beta-catenin stimulation mostly above about 4.2%, no sharp cut-off; inactive = mostly below about 10%). As to conditions: stronger effect = higher value.
The nature of assay [5]: stimulators of insulin release from INS-1E, primary screen, cell-based, 5 mM glucose, NPC library (AID 1117329;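 active = compound raises insulin release from rat beta cells at 5 mM glucose, no numeric limit stated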). As to conditions: rat INS-1E insulin secretion, at 10 µM, stronger effect = higher value.
A short description of assay [6]: glucagon-like peptide 1 release enhancers, primary assay, NCI-H716 cell line, NPC library (AID 1117341;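 active = compound raises GLP1 secretion from the human gut endocrine cells, with no numeric limit stated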). As to conditions: NCI-H716 cells, at 10 µM, stronger effect = higher value.
Assay [7] in a line: liver-stage malaria parasite growth inhibition, primary screen, cell-based, HepG2, luciferase luminescence, HepG2 viability (AID 624349; in the data active = parasite load remaining mostly below about 12%, no sharp cut-off; inactive = mostly above about 10%;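 also: 100% = mean of DMSO negative control wells on the same plate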). As to conditions: P. berghei liver stage in HepG2, luciferase luminescence, concentration not given here; parasite load remaining: stronger effect = lower value; viability: measured here: HepG2 viability without parasites.
Assay [8] in a line: growth inhibition of GSK3B-pretreated HCT116 cells – cell-based, CellTiter-Glo, 0.2 to 20 µM (AID 1117336;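 active = compounds lowering colon cancer cell viability after pretreatment blocking the GSK3B kinase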). As to conditions: HCT116 viability after GSK3B inhibitor, at 20 µM, stronger effect = higher value.
Assay [9] is described as follows: inhibition of endothelial tube formation, primary screen, imaging, VEGF stimulated, CD31 staining, tube area, NPC library (AID 1117340;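 active = compound that reduces growth-factor-driven endothelial tube area in a mixed cell culture, no cutoff stated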). As to conditions: VEGF-stimulated ADSC/ECFC co-culture, at 10 µM, stronger effect = higher value.
Assay [10] is described as follows: HCT116 colon cancer cell growth inhibition, primary screen, CellTiter-Glo luminescence, NPC library (AID 1117342;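 active = compounds that lower survival of HCT116 colon cancer cells in the luminescence readout, no numeric limit stated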). As to conditions: at 20 µM (top of the series).
Assay [11] can be described thus: CellTiter-Glo luminescent readout of SW480 viability loss, NPC library primary (AID 1117343;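 active = compounds that lower viability of the colon cancer cells in the luminescence readout, with no numeric limit stated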). As to conditions: CellTiter-Glo luminescence; at 20 µM (top of the series).
Assay [12] in a line: decreased DLD-1 cellular survival, CellTiter-Glo luminescent readout, NPC compound collection, primary HTS (AID 1117346;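 active = compounds that lower survival of DLD-1 colon cancer cells in the luminescence readout, no cutoff given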). As to conditions: DLD-1 viability, CellTiter-Glo luminescence; at 20 µM (top of the series).
A short description of assay [13]: sensitizers of A549 cells to miR-34 induction, primary screen, imaging, A549 dox-inducible miR-34, nuclei and caspase counts (AID 1347080;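 active = compounds whose cell count with miR-34 switched on is under 0.7 times the count with it off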). As to conditions: A549 miR-34 inducible, Hoechst nuclei count, 48 h.
The target of assay [14] is NAD(+) hydrolase SARM1 (Homo sapiens) (UniProt Q6SZW1). Description: SARM1 TIR NADase inhibitors, cell lysate, NAD-Glo luminescence (AID 1508614;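 active = compound whose remaining NAD level is above about 45 nM, limit read from the data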;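 also: higher remaining NAD means stronger inhibition of SARM1 NADase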). As to conditions: SAM-TIR HEK293T lysate NADase, at 1 µM, stronger effect = higher value.
The nature of assay [15]: survival rescue of mitochondrial mutant cells in low glucose, primary screen, MELAS cybrids, Rieske KO mouse fibroblasts, CellTiter-Glo (AID 1508586;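 active = mean z-score across replicates of 1.96 or higher in either the MELAS or the Rieske mutant cell line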;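 also: z relative to plate mean and SD of compound and empty wells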).
The target in assay [16] is Mitogen-activated protein kinase 7 (Homo sapiens) (UniProt Q13164). Description: ERK5 transactivation activators in reporter cells, primary screen, cell-based, HTS (AID 1508626;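 active = luciferase signal above three times the same-plate solvent-only control wells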;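 also: luciferase driven by Gal4-ERK5 fusion binding five Gal4 sites before minimal TATA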). As to conditions: HeLa Gal4-ERK5 transactivation, 18 h, at 5 µM, stronger effect = higher value.
Chain of Mitogen-activated protein kinase 7 (Homo sapiens) (Q13164 whole entry, looked up, the tested form may be a part): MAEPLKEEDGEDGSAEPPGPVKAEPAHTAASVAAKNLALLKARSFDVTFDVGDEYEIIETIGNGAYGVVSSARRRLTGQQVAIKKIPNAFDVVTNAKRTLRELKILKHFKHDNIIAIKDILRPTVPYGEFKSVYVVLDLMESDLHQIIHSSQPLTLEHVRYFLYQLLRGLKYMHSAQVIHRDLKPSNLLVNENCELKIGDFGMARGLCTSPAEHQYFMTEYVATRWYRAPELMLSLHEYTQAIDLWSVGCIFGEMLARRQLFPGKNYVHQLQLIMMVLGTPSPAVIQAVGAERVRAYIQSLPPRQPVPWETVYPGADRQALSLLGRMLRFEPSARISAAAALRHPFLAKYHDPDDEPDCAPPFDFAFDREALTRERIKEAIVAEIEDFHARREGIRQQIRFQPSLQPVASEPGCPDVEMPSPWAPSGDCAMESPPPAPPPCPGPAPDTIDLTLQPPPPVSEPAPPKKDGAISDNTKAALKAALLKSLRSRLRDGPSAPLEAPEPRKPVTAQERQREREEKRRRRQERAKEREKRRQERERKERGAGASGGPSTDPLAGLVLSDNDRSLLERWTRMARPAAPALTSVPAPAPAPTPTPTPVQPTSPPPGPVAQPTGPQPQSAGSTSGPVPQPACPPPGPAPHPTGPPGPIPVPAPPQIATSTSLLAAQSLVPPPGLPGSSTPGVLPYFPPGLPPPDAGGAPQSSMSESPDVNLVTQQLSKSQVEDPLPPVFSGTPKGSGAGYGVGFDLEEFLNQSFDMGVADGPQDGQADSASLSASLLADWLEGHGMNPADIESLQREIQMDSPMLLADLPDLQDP

Chain of NAD(+) hydrolase SARM1 (Homo sapiens) (Q6SZW1 whole entry, looked up): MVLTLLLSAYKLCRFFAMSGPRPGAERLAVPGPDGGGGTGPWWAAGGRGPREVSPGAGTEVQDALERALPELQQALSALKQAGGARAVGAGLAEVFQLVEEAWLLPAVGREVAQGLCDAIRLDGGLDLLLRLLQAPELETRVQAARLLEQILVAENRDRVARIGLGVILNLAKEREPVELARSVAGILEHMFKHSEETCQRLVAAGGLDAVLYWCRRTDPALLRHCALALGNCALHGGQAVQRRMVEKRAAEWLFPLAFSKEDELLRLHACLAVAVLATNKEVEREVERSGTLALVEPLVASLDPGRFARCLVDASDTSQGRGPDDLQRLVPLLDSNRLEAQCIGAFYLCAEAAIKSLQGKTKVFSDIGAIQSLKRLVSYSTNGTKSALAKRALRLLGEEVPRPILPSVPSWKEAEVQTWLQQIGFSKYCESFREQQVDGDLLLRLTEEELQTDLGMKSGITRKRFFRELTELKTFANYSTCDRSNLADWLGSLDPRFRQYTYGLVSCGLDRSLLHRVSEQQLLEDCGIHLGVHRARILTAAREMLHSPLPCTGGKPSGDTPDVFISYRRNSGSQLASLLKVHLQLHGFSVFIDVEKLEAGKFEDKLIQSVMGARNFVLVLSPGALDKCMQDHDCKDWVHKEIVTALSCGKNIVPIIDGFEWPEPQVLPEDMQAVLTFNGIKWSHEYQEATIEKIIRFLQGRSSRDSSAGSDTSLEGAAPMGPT

Regarding `CNCC(=O)c1ccc(O)c(O)c1`, the red/green cell ratio (normalised) in assay [1] is 1.24 (inactive).
For the compound `O=C(NC(=O)c1c(F)cccc1F)Nc1cc(Cl)c(OC(F)(F)C(F)C(F)(F)F)cc1Cl` (stereo unspecified), the activity remaining in [2] was 94.5% (inactive).
As for `Cn1c(CCCC(=O)O)nc2cc(N(CCCl)CCCl)ccc21`, the viability in [3] (at 0.000305 µM, OCI-C5x cells, with rucaparib 10 µM, 100% = cells with rucaparib alone) was 103% (inactive); in assay [3] (at 0.000305 µM, OCI-C5x cells, without rucaparib) it was 107% (inactive); in assay [3] (at 0.000305 µM, OCI-P5x cells, with rucaparib 20 µM, 100% = cells with rucaparib alone), 107% (inactive); in assay [3] (at 0.000305 µM, OCI-P5x cells, without rucaparib) it was 101% (inactive); in assay [3] (at 0.00122 µM, OCI-C5x cells, with rucaparib 10 µM, 100% = cells with rucaparib alone), 97.3% (active); in [3] (at 0.00122 µM, OCI-C5x cells, without rucaparib), 99.1% (active). For the same compound, the viability in assay [3] (at 0.00122 µM, OCI-P5x cells, with rucaparib 20 µM, 100% = cells with rucaparib alone) is 99.9% (active); in assay [3] (at 0.00122 µM, OCI-P5x cells, without rucaparib), 102% (inactive); in assay [3] (at 0.00488 µM, OCI-C5x cells, with rucaparib 10 µM, 100% = cells with rucaparib alone), 104% (inactive); in [3] (at 0.00488 µM, OCI-C5x cells, without rucaparib), 104% (inactive); in assay [3] (at 0.00488 µM, OCI-P5x cells, with rucaparib 20 µM, 100% = cells with rucaparib alone) it was 103% (inactive); in assay [3] (at 0.00488 µM, OCI-P5x cells, without rucaparib), 109% (inactive). In addition, the viability in [3] (at 0.0195 µM, OCI-C5x cells, with rucaparib 10 µM, 100% = cells with rucaparib alone) was 105% (inactive); in [3] (at 0.0195 µM, OCI-C5x cells, without rucaparib) it was 99.7% (active); in assay [3] (at 0.0195 µM, OCI-P5x cells, with rucaparib 20 µM, 100% = cells with rucaparib alone), 93.4% (active); in [3] (at 0.0195 µM, OCI-P5x cells, without rucaparib), 100% (inactive); in assay [3] (at 0.0781 µM, OCI-C5x cells, with rucaparib 10 µM, 100% = cells with rucaparib alone), 109% (inactive); in assay [3] (at 0.0781 µM, OCI-C5x cells, without rucaparib) it was 97.6% (active). In addition, the viability in assay [3] (at 0.0781 µM, OCI-P5x cells, with rucaparib 20 µM, 100% = cells with rucaparib alone) is 92.7% (active); in [3] (at 0.0781 µM, OCI-P5x cells, without rucaparib), 96.4% (active); in assay [3] (at 0.313 µM, OCI-C5x cells, with rucaparib 10 µM, 100% = cells with rucaparib alone) it was 104% (inactive); in assay [3] (at 0.313 µM, OCI-C5x cells, without rucaparib), 101% (inactive); in assay [3] (at 0.313 µM, OCI-P5x cells, with rucaparib 20 µM, 100% = cells with rucaparib alone) it was 95% (active); in assay [3] (at 0.313 µM, OCI-P5x cells, without rucaparib) it was 74.7% (active). Besides, the viability in assay [3] (at 1.25 µM, OCI-C5x cells, with rucaparib 10 µM, 100% = cells with rucaparib alone) is 124% (inactive); in assay [3] (at 1.25 µM, OCI-C5x cells, without rucaparib), 97.4% (active); in [3] (at 1.25 µM, OCI-P5x cells, with rucaparib 20 µM, 100% = cells with rucaparib alone), 92.4% (active); in assay [3] (at 1.25 µM, OCI-P5x cells, without rucaparib), 79.4% (active); in assay [3] (at 5 µM, OCI-C5x cells, with rucaparib 10 µM, 100% = cells with rucaparib alone) it was 106% (inactive); in [3] (at 5 µM, OCI-C5x cells, without rucaparib), 93% (active). Moreover, the viability was 80.1% (active) in assay [3] (at 5 µM, OCI-P5x cells, with rucaparib 20 µM, 100% = cells with rucaparib alone) and 84.8% (active) in assay [3] (at 5 µM, OCI-P5x cells, without rucaparib).
As to `CC1(C)[C@H](C=C(Cl)Cl)[C@@H]1C(=O)OCc1c(F)c(F)cc(F)c1F`, the nuclear beta-catenin stimulation in assay [4] (at 10 µM) was -2.8% (inactive); in assay [4] (stimulation, at 2 µM), -1.8%. In [5], the insulin secretion stimulation is 0.45% (inactive). The GLP1 secretion stimulation in assay [6] was -5.4% (inactive).
Turning to `COP(=S)(OC)Oc1cc(Cl)c(Cl)cc1Cl`, the parasite load remaining in [7] is 48.6% (inactive). Besides, the viability in assay [7] was 108%. In addition, the nuclear beta-catenin stimulation is 2.5% (inactive) in assay [4] (at 10 µM) and -0.1% in assay [4] (stimulation, at 2 µM). Further, in [5], the insulin secretion stimulation was 2.1% (inactive). Also, the viability decrease in assay [8] was -23.4% (inactive). Further, the tube area decrease in assay [9] is -3.6% (inactive). Further, the GLP1 secretion stimulation in assay [6] is 3.7% (inactive). Besides, the inhibition of viability in assay [10] was 9.4% (inactive). Further, the results for the viability decrease (inhibition) in assay [11] and in assay [12] were 32% (inactive) and 15.4% (inactive), respectively. In addition, the fold change is 0.898 (inactive) in [13] (stronger effect = lower value, cell number ratio, induced over uninduced) and 3.75 in [13] (measured here: relative caspase fold change +Dox/-Dox). The cell count in [13] (measured here: total cells with miR-34 induction, stronger effect = lower value) amounted to 12000; in assay [13] (measured here: total cells without miR-34 induction), 13300.
As to `CCOc1cc(C=O)ccc1O`, the nuclear beta-catenin stimulation was -1.6% (inactive) in assay [4] (at 10 µM) and -0.8% in assay [4] (stimulation, at 2 µM). For the same compound, the insulin secretion stimulation in assay [5] is 0.4% (inactive). For the same compound, the viability decrease in [8] was 5.6% (inactive). For the same compound, the tube area decrease in assay [9] is 0.8% (inactive). In addition, the GLP1 secretion stimulation in assay [6] was -3.6% (inactive). In [10], the inhibition of viability is 6% (inactive). The viability decrease (inhibition) was 6.9% (inactive) in assay [11] and -3% (inactive) in assay [12]. For the same compound, in [14], the remaining NAD was 10 nM (inactive).
As for `C[C@]12CC[C@@H]3c4ccc(OC(=O)N(CCCl)CCCl)cc4CC[C@H]3[C@@H]1CC[C@@H]2O`, the nuclear beta-catenin stimulation in assay [4] (at 10 µM) is -1.2% (inactive); in assay [4] (stimulation, at 2 µM) it was 0.4%. In addition, in assay [5], the insulin secretion stimulation was -0.9% (inactive). Moreover, in assay [8], the viability decrease is 18.1% (inactive). Besides, the tube area decrease in [9] was 2.8% (inactive). Also, in [6], the GLP1 secretion stimulation is 2.6% (inactive). Further, the inhibition of viability in assay [10] is -23.1% (inactive). The viability decrease (inhibition) in assay [11] was 56.7% (active); in assay [12], 23.4% (inactive). Moreover, the z-score in assay [15] (MELAS cybrid survival, CellTiter-Glo 48 h, stronger effect = higher value) was -1.9 (inactive); in assay [15] (Rieske KO mouse fibroblast survival, CellTiter-Glo 72 h), 0.249. Besides, the remaining NAD in assay [14] was 10 nM (inactive).
Consider `[N-]=[N+]=CC(=O)OC[C@H](N)C(=O)O`, for which the nuclear beta-catenin stimulation in [4] (at 10 µM) was -2.7% (inactive); in assay [4] (stimulation, at 2 µM), -2.4%. Besides, the insulin secretion stimulation in assay [5] is -0.2% (inactive). In assay [8], the viability decrease is 50.2% (active). The tube area decrease in assay [9] is 12.9% (inactive). Besides, the GLP1 secretion stimulation in [6] was -1.4% (inactive). Also, in assay [10], the inhibition of viability is 77.9% (active). Also, the viability decrease (inhibition) in assay [11] is 104% (active); in assay [12], 57.8% (active). In addition, the remaining NAD in [14] was 10 nM (inactive). Also, the luciferase signal in assay [16] is 40 AU (inactive).
